# TDP1 cell noCPT – qHTS for Inhibitors of human tyrosyl-DNA phosphodiesterase 1 (TDP1): qHTS in cells in absence of CPT. DT40 Tdp1-/- hTDP1 cells, no CPT, ATP luminescence, 48 h. Potency, µM (highest dose often 46.2 µM), without a hit: at the top dose activity change, negative = growth inhibition, most hits filed as inhibitors. 420,000 tested, 15% active. AID 686978, 2013; note: % is set by controls: 0 for no effect and ±100 for the full control effect; nearly all actives have a fitted effect of over 55% in size
#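 Chicken DT40 Tdp1-/- cells stably complemented with human TDP1 were seeded at 400 cells/well with DMSO in place of 20 nM camptothecin. After compound pinning, cells grew at least 48 hr at 37 °C; viability read by CellTiter-Glo luminescence.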
# TGFb inhibitor – blocks TGF-b signaling. Potency, µM (top dose mostly 46.1 µM), for inactives: at the top dose activity, negative = inhibition, hits mostly inhibitors. HepG2 CAGA-GFP TGF-b/SMAD3 reporter, GFP fluorescence, 18 h; TGF-beta stimulated, 500 pg/mL final. 410,000 tested, 1.2% active; note: % is set by controls: 0 for no effect and ±100 for the full control effect; nearly all actives have a fitted effect of over 65% in size
#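 First, reporter cells (HEPG2 CAGA-GFP) rested 2 h at 37 degrees C. Next, compounds were pinned in and TGF-beta added to 500 pg/mL final. After 18 h, GFP was imaged per cell and summed per well.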
# ATXN viability – cell viability loss in ATXN counter-screen; Potency, µM (titrated, usually from 56.7 µM), usual class: cytotoxic; S2 cells (HEK-293 line with an ATXN2-luciferase reporter) viability, CellTiter-Fluor protease fluorescence, 24 h; 400,000 tested, 0.49% active; note: nearly all actives have a fitted effect of over 40% in size
# DT40 TDP1 CPT – growth inhibition of DT40 Tdp1-/-;hTDP1 cells with camptothecin (screen for TDP1 inhibitors); chicken DT40 Tdp1-/-;hTDP1 cells + 20 nM CPT, ATP luminescence, 48 h; Potency, µM (highest dose often 46.2 µM), for inactives: at the top dose activity change, negative = growth inhibition, actives largely listed as inhibitors; 420,000 tested, 12% active; note: % is set by controls: 0 for no effect and ±100 for the full control effect; nearly all actives have a fitted effect of over 55% in size
#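 Chicken DT40 Tdp1-/- cells stably complemented with human TDP1 were seeded at 400 cells/well in medium containing 20 nM camptothecin, exposed to pin-transferred compounds, and grown at 37 °C for at least 48 hr. Viability was read as ATP luminescence.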
# HepG2 tox – counter-screen for TGF-b inhibitors: cytotoxicity in HepG2 cells. 410,000 tested, 0.76% active. Potency, µM (doses to about 46.1 µM), without a hit: at the highest dose activity change, negative = cytotoxicity, most hits filed as cytotoxic. HepG2 CAGA-GFP viability, ATP luminescence, 18 h
#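 CellTiter-Glo luminescence gave cytotoxicity after 18 hours at 37 degrees C. The cells were HepG2 CAGA-GFP in 1% FBS DMEM, stimulated with 500 pg/mL TGF-beta after compound addition. %Activity was normalised to no-cell wells (complete cell-killing) and DMSO (no toxicity), and curves were fitted and classified.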
# ATXN2 expr inh – inhibitors of ATXN2 expression; HEK-293 ATXN2-luciferase reporter, luminescence, 24 h; Potency, µM (top dose mostly 57 µM), for the others: at the top dose activity change, negative = inhibition, most hits filed as inhibitors; 360,000 tested, 0.72% active; note: % is set by controls: 0 for no effect and ±100 for the full control effect; nearly all actives have a fitted effect of over 55% in size
#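 ATXN2-luciferase reporter cells (luciferase flanked by upstream and downstream ATXN2 gene portions) were treated 24 h at 37 °C with compounds at up to 57 uM. SteadyGlo luminescence gave expression; GF-AFC fluorescence gave viability.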
# Numbers without * were called inactive; i = inactive; u = inconclusive; x = no result given; ! = not active in a repeat; [ ] = dose if it differs, or a comment. Compounds with a hit are over-represented: about 17% of the library has one in this group of screens. Calls come from the whole dose curve; as a rule, active = well fitted curve in the direction sought with a large enough effect; inconclusive = small, poorly fitted or top-dose-only effect, or another doubt; inactive = no such curve, though single readings can be large; an effect the other way counts as inactive or inconclusive. Potency is the fitted concentration of half-maximal effect.
SMILES,TDP1 cell noCPT,TGFb inhibitor,ATXN viability,DT40 TDP1 CPT,HepG2 tox,ATXN2 expr inh
CC(O)(c1ccccc1)c1nc(/C=C/c2ccccc2)cs1 (centres undefined),u,-19.4%,u,u,-27.0%,0.5%
CCOC(=O)C(=O)N1CCN(c2ccccc2OC)CC1,-8.7%,1.4%,i,-12.8%,-22.9%,-0.2%
c1ccc(CC2CCN(C(c3cccs3)c3nnnn3C3CCCC3)CC2)cc1 (centres undefined),u,-2.0%,i,u,-17.1%,-12.5%
COc1ccc(NC2CS(=O)(=O)CC2NCc2ccco2)cc1 (centres undefined),-13.2%,-5.0%,i,6.0%,-17.3%,2.5%
Cc1cccc(NC(=O)N2C3CCCC2CC(NC(=O)C2CC2)C3)c1 (centres undefined),-8.4%,-12.7%,i,4.1%,-22.4%,-2.0%
Fc1ccc2cnc(-c3ccccc3)c(-c3ccc(C(F)(F)F)cc3)c2c1,18.4µM*,-2.2%,i,u,-33.5%,41.3%
Cc1ccc(NC(=O)COc2coc(CN3CCN(c4ccccc4)CC3)cc2=O)cc1,20.6µM*,5.5%,i,-29.4%,-1.0%,-4.3%
CCN(C(=O)CN1C(=O)c2ccccc2S1(=O)=O)C1CCCCC1,-1.9%,-15.0%,i,4.3%,3.6%,5.2%
Cc1cc(C)c2c(CC(=O)Nc3ccc(S(=O)(=O)N4CCCCC4)cc3)coc2c1,10.3µM*,u,u,20.6µM*,-18.4%,-9.9%
O=C(Nc1ccccc1N1CCCCC1)c1ccc(Cl)c([N+](=O)[O-])c1,18.4µM*,0.0%,i,u,0.0%,-21.3%
CC(=O)c1ccc(OCCCC(=O)Nc2ccc(S(=O)(=O)N3CCOCC3)cc2)cc1,u,-11.4%,i,u,2.0%,1.8%
CCn1c(=O)cc(SCC(=O)N2CCN(c3ccccc3F)CC2)c2ccccc21,25.9µM*!,-26.3%,u,u,-92.1%,-6.3%
CCC1(C2CCN(C(=O)c3cc4ccccc4o3)CC2)NC(=O)N(CCc2scnc2C)C1=O (centres undefined),u,x,i,12.8%[9.04 µM],x,x
CN(C)Cc1nc2ccccc2c(=O)n1Cc1nc(C(C)(C)C)cs1,u,-6.0%,u,u,20.1%,-6.2%
NNc1nccc(Nc2ccccc2C(=O)O)n1,-22.0%,u,i,-10.0%,-12.5%,-6.7%
COc1ccc(-n2nnnc2C(c2ccccc2)N2CCN(C/C=C/c3ccccc3)CC2)cc1 (centres undefined),u,u,i,20.6µM*,-31.0%,-28.2%
CCC(C)(C)n1nnnc1C(CC(C)C)N1CCC(C(N)=O)CC1 (centres undefined),-29.3%,2.5%,i,-10.5%,1.6%,8.8%
COc1cccc(CN(C)C(=O)c2ccc(OCC(=O)Nc3cccc(C(F)(F)F)c3)c(OC)c2)c1,9.2µM*,-26.4%,i,10.3µM*,-62.8%,u
Cc1cc(NC(=O)COc2coc(CN3CCN(c4ccc(F)cc4)CC3)cc2=O)no1,-0.2%,-3.0%,i,-24.2%,5.1%,0.1%
Cc1ccc(S(=O)(=O)N2CCCc3ccccc32)cc1C,9.2µM*,-12.8%,i,11.6µM*,3.2%,7.4%
O=C(N/N=C/c1ccccn1)C(=O)N1CCCCCC1,2.4%,-8.8%,i,19.8%,9.4%,-12.3%
NC(=O)/C=C\C(=O)Nc1cccc(C(F)(F)F)c1,20.6µM*,u,i,5.17µM*,-33.8%,-33.1%
Cc1ccc(-c2nnc(Nc3cccc(O)c3)c3ccccc23)cc1S(=O)(=O)N1CCOCC1,11.6µM*,u,u,u,14.2%,u

# High-throughput results (PubChem)
